In assay [1] the target is Methanococcus maripaludis chaperonin (MmCpn) (UniProt Q6LX38). In words: High-Throughput Screening for Modulators of Cytosolic Chaperonin Activity: MmCpn Primary Screen (AID 488978).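 Note: 50 nM MmCpn enzyme hydrolysing 30 µM ATP at 37 °C; 0% is about no effect.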 The method, boiled down: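 Steps: chaperonin 50 nM final; add compound, 5 min RT; start with ATP, 30 uM final; hold 10 min at 37C; add ADP Transcreener HTRF reagent, 5 min; read ex 320, em 590 and 665 nm.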

The target in assay [2] is Transient receptor potential cation channel subfamily V member 1 (Homo sapiens) (UniProt Q8NER1). In words: HTS Assay for Compounds that Act as Enhancers of the Vanilloid Receptor 1 (AID 488979). Note: 0% is about no effect. The method in brief: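 TRPV1 cells loaded with Fluo-8 calcium dye; compound added and Ca2+ signal (ex 480/em 520 nm) followed 3 min, then capsaicin at EC20 added and read 2 more min to detect enhancement.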
Chain of Transient receptor potential cation channel subfamily V member 1 (Homo sapiens) (Q8NER1 whole entry, looked up): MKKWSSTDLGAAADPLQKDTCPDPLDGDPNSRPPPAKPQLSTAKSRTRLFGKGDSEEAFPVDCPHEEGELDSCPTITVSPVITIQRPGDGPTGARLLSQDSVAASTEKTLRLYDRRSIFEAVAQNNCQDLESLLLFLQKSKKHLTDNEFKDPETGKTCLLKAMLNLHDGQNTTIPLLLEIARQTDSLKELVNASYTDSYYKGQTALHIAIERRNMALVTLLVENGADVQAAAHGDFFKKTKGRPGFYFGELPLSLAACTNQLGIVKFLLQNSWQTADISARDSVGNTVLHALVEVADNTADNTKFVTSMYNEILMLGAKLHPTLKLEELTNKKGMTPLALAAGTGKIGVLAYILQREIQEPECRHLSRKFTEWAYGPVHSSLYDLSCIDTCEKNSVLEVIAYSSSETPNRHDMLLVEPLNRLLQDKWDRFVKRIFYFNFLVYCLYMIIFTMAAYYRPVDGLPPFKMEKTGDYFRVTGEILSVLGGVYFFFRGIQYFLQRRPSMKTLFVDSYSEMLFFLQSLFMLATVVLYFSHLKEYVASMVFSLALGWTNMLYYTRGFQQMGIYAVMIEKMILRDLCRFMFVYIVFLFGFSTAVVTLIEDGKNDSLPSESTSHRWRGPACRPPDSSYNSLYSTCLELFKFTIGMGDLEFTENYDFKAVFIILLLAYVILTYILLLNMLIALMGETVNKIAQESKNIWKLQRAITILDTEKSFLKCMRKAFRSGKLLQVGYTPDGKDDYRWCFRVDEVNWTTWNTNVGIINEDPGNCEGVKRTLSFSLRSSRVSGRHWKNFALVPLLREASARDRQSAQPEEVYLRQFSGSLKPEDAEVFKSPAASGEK

In assay [3] the target is Thyrotropin receptor (Homo sapiens) (UniProt P16473). The assay is described as follows: qHTS Assay for Antagonists of the Thyroid Stimulating Hormone Receptor (AID 488980). Note: series mostly up to about 58 µM; 0% is about no effect. The method in brief: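 Readout is cAMP by HTRF competition between cellular cAMP and cAMP-d2 for a cryptate-labelled antibody. Antagonism was assessed in TSHR-transfected HEK293 cells stimulated with 4 nM TSH (EC80, final) in the presence of RO 20-1724.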
Chain of Thyrotropin receptor (Homo sapiens) (P16473 whole entry, looked up): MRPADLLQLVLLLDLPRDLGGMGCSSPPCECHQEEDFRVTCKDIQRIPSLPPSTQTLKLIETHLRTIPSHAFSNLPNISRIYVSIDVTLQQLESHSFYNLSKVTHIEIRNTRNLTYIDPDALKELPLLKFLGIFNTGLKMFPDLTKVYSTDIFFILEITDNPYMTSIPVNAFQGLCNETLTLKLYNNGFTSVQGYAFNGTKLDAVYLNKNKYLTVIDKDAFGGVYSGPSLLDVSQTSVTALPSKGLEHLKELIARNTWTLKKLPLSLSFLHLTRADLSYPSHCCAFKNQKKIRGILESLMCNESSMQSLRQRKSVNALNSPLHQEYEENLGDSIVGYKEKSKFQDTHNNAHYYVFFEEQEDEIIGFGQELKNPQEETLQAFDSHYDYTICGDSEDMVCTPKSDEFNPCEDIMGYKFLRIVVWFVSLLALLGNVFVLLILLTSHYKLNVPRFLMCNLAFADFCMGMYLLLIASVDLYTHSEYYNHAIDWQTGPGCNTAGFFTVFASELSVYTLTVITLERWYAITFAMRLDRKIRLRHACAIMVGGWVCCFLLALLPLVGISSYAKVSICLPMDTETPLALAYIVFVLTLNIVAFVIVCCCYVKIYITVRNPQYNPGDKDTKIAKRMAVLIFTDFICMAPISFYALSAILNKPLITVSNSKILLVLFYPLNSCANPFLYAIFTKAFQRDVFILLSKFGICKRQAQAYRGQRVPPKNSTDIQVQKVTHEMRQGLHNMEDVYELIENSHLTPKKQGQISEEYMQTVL

Assay [4] deals with D(1A) dopamine receptor (Homo sapiens) (UniProt P21728). In words: HTS Assay for Allosteric Agonists of the Human D1 Dopamine Receptor: Primary Screen for Agonists (AID 488981). Note: 0% is about no effect. The method, boiled down:
(§1)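 Tetracycline-induced HEK293 Trex D1 cells with forced coupling to calcium, loaded with no-wash calcium dye; kinetic fluorescence read 180 s after compound addition for agonism, then a further 180 s after an EC20 dopamine challenge for potentiation.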

The target is the same in assay [5]. In words: HTS Assay for Allosteric Agonists of the Human D1 Dopamine Receptor: Primary Screen for Potentiators (AID 488982). Note: 0% is about no effect. The method in brief: as §1
For assay [6] the target is unchanged. The assay is described as follows: HTS Assay for Allosteric Agonists of the Human D1 Dopamine Receptor: Primary Screen for Antagonists (AID 488983).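 Note: calcium flux response to an EC80 dopamine challenge measured with no-wash dye; % is set by controls: 0 for no effect and ±100 for the full control effect; nearly all actives have a fitted effect of over 65% in size.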 The method in brief:
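Tetracycline-induced HEK293 T-REx D1 line, force-coupled to calcium flux, read with no-wash calcium dye. Compound added after 10 s baseline, read 180 s for agonism, then EC80 dopamine added and read a further 180 s.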

Assay [7] deals with Thyrotropin-releasing hormone receptor (Homo sapiens) (UniProt P34981). In words: qHTS for Small Molecule Agonists and Allosteric Enhancers of Human TRH Receptor: Validation Screen for Agonists (AID 493127;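 active = calcium activation more than 3 SD above the typical response in the agonist read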; note: 0% is about no effect). The settings on record: TRH receptor agonist cell assay; at 2 µM; stronger effect = higher value. The method in brief: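 TRHR cells loaded with fluo-8 calcium dye; FDSS kinetic fluorescence (Ex 480/Em 530) read at 1 s/cycle after 23 nL compound addition. Agonist-mode calcium response recorded before the 10 nM TRH (EC20) addition.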
Chain of Thyrotropin-releasing hormone receptor (Homo sapiens) (P34981 whole entry, looked up): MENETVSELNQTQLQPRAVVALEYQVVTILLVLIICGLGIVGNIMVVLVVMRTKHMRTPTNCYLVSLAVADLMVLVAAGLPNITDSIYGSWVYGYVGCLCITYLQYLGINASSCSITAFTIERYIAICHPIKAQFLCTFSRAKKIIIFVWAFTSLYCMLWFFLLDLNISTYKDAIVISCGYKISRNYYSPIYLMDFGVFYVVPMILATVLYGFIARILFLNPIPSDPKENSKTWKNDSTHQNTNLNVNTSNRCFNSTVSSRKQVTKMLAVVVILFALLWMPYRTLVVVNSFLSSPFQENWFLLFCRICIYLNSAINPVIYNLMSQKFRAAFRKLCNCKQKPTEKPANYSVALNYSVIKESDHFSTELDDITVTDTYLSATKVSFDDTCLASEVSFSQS
(Quantitative high-throughput screening tests each substance at several concentrations.)

A short description of assay [8]: Nrf2 qHTS screen for inhibitors: Validation (AID 493153; active = well fitted inhibition curve with a large enough effect in the main read-out, with a control signal flat, not every such curve was filed as active). The settings on record: viability change: measured here: cytotoxicity max response. The method, boiled down: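 A549 cells carrying ARE-firefly luciferase reporter, 5000 cells/well in 5% FBS OPTI-MEM, treated with compound over a concentration series for 18-24 h at 37 C. Luciferase luminescence gave Nrf2 activity; CellTiter-Fluor fluorescence gave viability.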

Assay [9] can be described thus: qHTS for Inhibitors of Cell Surface uPA Generation: Validation Assay (AID 493164). Note: 0% is about no effect. The method, boiled down:
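RAW 264.7 cells (4000/well) were plated overnight, then exposed for 18 h at 37 C, 5% CO2 to compounds in a 7-point 1:5 titration (2.45 nM–38.3 uM final). Intracellular ATP was read by ATP-Lite luminescence.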

In assay [10] the target is Galactokinase (Homo sapiens) (UniProt P51570). In words: qHTS Validation Assay for Inhibitors of Human Galactokinase (GALK) (AID 493189). Note: 0% is about no effect. The method in brief: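 5 nM GALK / 100 uM galactose / 35 uM ATP, 20 mM HEPES pH8.0, 5 mM MgCl2, 60 mM NaCl, 1 mM DTT, 0.01% BSA (final). RT 1 h; Kinase-Glo Plus luminescence.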
Chain of Galactokinase (Homo sapiens) (P51570 whole entry, looked up): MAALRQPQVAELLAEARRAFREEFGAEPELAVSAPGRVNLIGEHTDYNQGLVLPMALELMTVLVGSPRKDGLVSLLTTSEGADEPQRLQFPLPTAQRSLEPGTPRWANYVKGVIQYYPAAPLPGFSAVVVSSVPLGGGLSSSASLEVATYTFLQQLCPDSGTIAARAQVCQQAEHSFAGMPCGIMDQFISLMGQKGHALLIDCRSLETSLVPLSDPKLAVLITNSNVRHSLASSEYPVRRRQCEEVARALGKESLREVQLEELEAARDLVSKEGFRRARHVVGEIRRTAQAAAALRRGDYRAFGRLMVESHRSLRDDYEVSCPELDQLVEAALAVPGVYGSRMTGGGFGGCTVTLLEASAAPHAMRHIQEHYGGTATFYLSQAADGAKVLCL
The nature of assay [11]: Validation screen for small molecules that induce DNA re-replication in SW480 colon adenocarcinoma cells (AID 504364). Note: 0% is about no effect. The method, boiled down:
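SW480 cells (250/well) exposed 48 h at 37 C, 5% CO2, then Hoechst-stained 40 min. Nuclear DNA content imaged by fluorescence scanning (405 nm excitation, 500-530 nm emission); re-replication scored as increased nuclei with elevated intensity.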

Assay [12] concerns the target Peptidyl-prolyl cis-trans isomerase NIMA-interacting 1 (Homo sapiens) (UniProt Q13526). The assay is described as follows: qHTS Validation Assay to Find Inhibitors of Pin1 (AID 504536; active = well fitted inhibition curve with a large enough effect in the polarisation, with a control signal flat, not every such curve was filed as active; the % refers to the polarisation;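 note: 0% = full Pin1 enzyme wells and -100% = no-enzyme wells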). The method, boiled down: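 Fluorescence polarization competition: compounds (titration) displace HiFluor-488-labeled Pin1-1b peptide from Pin1 (0.3 uM final) in pH 7.5 HEPES buffer with DTT, 10 min at room temperature; %Activity normalized to no-enzyme wells, curves fitted.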

Assay [13] concerns the target Phosphoglycerate kinase, glycosomal (Trypanosoma brucei brucei) (UniProt P07378). In words: qHTS Validation Assay to Find Inhibitors of Phosphoglycerate Kinase (AID 504547).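 Note: control wells lack PGK and mark full inhibition.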 The method in brief:
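PGK activity was coupled to GAPDH (100nM final), which generates the unstable substrate 1,3-bisphosphoglycerate in-well. Reactions ran 60 minutes at room temperature in 100mM TEA pH 7.6, 5mM MgCl2, 0.01% Tween-20, then Kinase-Glo Plus luminescence was read.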

Assay [14] has as its target Ubiquitin carboxyl-terminal hydrolase 1 (Homo sapiens) (UniProt O94782). The assay is described as follows: Inhibitors of USP1/UAF1: Pilot qHTS (AID 504865). Note: nearly all actives have a fitted effect of over 35% in size. Note: potency is the fitted concentration of half-maximal effect. The method, boiled down: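 In 50mM HEPES pH 7.8 containing 0.5mM EDTA, 1mM TCEP, 0.1 mg/ml BSA and 0.01% Tween-20, 1nM USP1/UAF1 is exposed to compound for 15 min, then Ub-Rho (150nM final) is added and fluorescence is read over time.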

Assay [15] can be described thus: qHTS for Inhibitors of ATXN expression: Validation of Cytotoxic Assay (AID 588349). Note: potency is the fitted concentration of half-maximal effect. The method, boiled down: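 HEK293 cells treated with titrated compound for 72 hr at 37 degrees C; viability read as intracellular ATP by CellTiter Glo luminescence.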
For assay [16], the target named is DNA dC->dU-editing enzyme APOBEC-3G (Homo sapiens) (UniProt Q9HC16). In words: qHTS for inhibitors of Vif-A3G interactions: Validation (AID 588379). Note: 0% is about no effect. The method, boiled down:
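HeLa cells stably expressing Vif and A3G-eYFP, 700 cells/well, incubated overnight at 37 deg C, then exposed to compound overnight at 37 deg C. Inhibition of Vif-mediated degradation read as increased yellow fluorescence (Ex 488/Em 500-530) by laser-scanning cytometry.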

The nature of assay [17]: Validation screen for small molecules that induce genotoxicity in human embryonic kidney (HEK293T) cells expressing luciferase-tagged ELG1 (AID 493106). Note: potency is the fitted concentration of half-maximal effect. The method in brief:
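HEK293T cells expressing luciferase-tagged ELG1, 2,000 cells/well, exposed to compound 16 hr at 37 °C, 5% CO2. Luciferase read after ONE-Glo, 30 min at room temperature; increased signal indicates genetic stress.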

Assay [18] concerns the target phosphoglycerate mutase (Leishmania major) (UniProt Q4Q090). In words: qHTS Validation Assay to Find Inhibitors of Phosphoglycerate Mutase (AID 504548).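 Note: end-point luminescence from Kinase-GloPlus after the PGAM reaction; series mostly up to about 58 µM; % is set by controls: 0 for no effect and ±100 for the full control effect.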 The method, boiled down: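 L. major PGAM (1.25nM final) was added to substrate buffer and pinned compound, incubated 45 minutes at room temperature, then Kinase-GloPlus added; luminescence read after 10 minutes. Buffer: 100 mM TEA pH 7.6, 5 mM MgCl2, 0.01% Tween-20.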

The target in assay [19] is ATP-dependent 6-phosphofructokinase (Trypanosoma brucei brucei) (UniProt O15648). In words: qHTS Assay to Find Inhibitors of T. brucei phosphofructokinase: hit validation (AID 492961).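 Note: luminescence reports ADP formed as PFK phosphorylates fructose-6-phosphate with ATP; series mostly up to about 51 µM; % is set by controls: 0 for no effect and ±100 for the full control effect.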 The method in brief:
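Inhibition of parasite PFK is measured as reduced ADP formation, quantified via luciferase after ATP depletion. Assay used 0.1 mM ATP, 0.5 mM F6P, 1.25 nM enzyme, 45 min incubation.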

The target of assay [20] is ATPase family AAA domain-containing protein 5 (Homo sapiens) (UniProt Q96QE3). In words: Validation screen for small molecules that inhibit ELG1-dependent DNA repair in human embryonic kidney (HEK293T) cells expressing luciferase-tagged ELG1 (AID 493107).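 Note: cells co-treated with the DNA-damaging agent 5-fluorouridine alongside compound; series mostly up to about 46 µM; % is set by controls: 0 for no effect and ±100 for the full control effect; inhibitors lower the ELG1-luciferase luminescence signal; nearly all actives have a fitted effect of over 70% in size.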 The method, boiled down:
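HEK293T cells expressing luciferase-tagged ELG1, 2,000 per well, treated with 5-fluorouridine plus compound for 16 h at 37 C. ONE-Glo luminescence after 30 min at room temperature reports ELG1 reporter level.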

Results filed as inconclusive are left out. Active and inactive are the calls of the source. Unless noted, calls come from the whole dose curve; as a rule, active = well fitted curve in the direction sought with a large enough effect; inconclusive = small, poorly fitted or top-dose-only effect, or another doubt; inactive = no such curve, though single readings can be large; an effect the other way counts as inactive or inconclusive.

Chain of Ubiquitin carboxyl-terminal hydrolase 1 (Homo sapiens) (O94782 whole entry, looked up): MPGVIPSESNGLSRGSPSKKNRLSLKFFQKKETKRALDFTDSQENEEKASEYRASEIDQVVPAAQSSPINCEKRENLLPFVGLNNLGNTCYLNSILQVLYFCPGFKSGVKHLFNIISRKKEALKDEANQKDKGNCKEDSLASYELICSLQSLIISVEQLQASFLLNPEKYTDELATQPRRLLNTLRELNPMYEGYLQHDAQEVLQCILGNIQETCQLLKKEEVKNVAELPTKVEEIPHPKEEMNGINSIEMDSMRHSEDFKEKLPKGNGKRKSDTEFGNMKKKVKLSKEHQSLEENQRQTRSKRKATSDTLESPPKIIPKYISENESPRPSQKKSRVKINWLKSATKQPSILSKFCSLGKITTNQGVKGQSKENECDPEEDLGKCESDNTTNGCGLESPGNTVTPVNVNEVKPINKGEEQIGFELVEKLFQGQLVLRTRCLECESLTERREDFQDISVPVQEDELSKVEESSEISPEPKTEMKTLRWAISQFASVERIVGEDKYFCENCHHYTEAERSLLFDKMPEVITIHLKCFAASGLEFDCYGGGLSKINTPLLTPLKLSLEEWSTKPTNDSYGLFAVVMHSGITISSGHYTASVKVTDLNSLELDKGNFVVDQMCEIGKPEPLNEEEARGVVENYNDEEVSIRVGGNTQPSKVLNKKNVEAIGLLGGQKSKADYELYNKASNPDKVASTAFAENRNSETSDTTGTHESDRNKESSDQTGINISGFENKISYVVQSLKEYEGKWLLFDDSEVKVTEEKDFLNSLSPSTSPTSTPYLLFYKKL
Chain of D(1A) dopamine receptor (Homo sapiens) (P21728 whole entry, looked up): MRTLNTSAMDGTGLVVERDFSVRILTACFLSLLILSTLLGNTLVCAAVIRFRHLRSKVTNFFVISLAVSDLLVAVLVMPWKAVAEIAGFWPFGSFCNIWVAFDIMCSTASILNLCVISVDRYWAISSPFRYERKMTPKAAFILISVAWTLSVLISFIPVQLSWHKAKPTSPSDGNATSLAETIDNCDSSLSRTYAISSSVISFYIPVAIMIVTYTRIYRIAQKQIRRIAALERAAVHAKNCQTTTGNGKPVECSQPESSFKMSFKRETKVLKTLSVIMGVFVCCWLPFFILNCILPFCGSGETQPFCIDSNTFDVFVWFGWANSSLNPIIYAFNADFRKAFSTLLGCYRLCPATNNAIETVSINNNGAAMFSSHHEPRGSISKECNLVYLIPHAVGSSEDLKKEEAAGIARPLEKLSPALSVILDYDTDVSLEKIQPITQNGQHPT
Chain of Peptidyl-prolyl cis-trans isomerase NIMA-interacting 1 (Homo sapiens) (Q13526 whole entry, looked up): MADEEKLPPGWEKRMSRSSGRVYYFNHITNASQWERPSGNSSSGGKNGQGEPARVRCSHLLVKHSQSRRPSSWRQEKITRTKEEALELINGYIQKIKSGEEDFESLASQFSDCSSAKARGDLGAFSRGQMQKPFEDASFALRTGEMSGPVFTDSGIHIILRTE
Chain of Methanococcus maripaludis chaperonin (MmCpn) (Q6LX38 1-543): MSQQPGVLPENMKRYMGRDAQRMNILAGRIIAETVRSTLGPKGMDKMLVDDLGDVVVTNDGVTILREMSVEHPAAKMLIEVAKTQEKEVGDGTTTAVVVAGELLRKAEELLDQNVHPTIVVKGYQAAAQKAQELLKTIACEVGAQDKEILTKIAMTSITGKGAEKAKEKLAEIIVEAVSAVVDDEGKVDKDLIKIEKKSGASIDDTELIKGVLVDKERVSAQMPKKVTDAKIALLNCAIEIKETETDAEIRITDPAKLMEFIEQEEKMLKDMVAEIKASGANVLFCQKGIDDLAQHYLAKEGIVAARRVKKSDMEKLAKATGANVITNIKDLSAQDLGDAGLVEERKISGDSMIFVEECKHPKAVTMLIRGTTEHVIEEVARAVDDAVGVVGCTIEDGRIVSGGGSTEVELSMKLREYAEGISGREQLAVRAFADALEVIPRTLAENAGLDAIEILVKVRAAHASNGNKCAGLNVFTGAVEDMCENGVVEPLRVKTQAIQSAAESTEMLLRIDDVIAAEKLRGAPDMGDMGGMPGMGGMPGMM
Chain of Phosphoglycerate kinase, glycosomal (Trypanosoma brucei brucei) (P07378 whole entry, looked up): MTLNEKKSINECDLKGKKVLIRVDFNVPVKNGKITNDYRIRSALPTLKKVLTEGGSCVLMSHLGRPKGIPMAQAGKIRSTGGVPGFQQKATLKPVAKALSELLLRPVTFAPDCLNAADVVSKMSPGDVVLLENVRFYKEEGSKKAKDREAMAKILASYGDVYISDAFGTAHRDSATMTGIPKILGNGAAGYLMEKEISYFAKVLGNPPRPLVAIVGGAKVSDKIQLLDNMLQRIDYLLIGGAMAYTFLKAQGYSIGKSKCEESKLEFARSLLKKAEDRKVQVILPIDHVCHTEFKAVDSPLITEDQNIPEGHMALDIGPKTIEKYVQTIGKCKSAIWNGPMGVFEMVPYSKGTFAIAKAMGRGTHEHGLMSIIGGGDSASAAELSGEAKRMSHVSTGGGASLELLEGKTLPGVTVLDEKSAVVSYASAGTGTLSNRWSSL

Turning to `O=c1cc(-c2ccc(O)cc2)oc2cc(O)cc(O)c12`, the result in [1], in assay [2], in assay [3], in assay [4], in assay [5] and in assay [8] was inactive. Moreover, the call in assay [9], in [10], in assay [11], in [12], in [13] and in [16] was inactive. Further, the Potency entry in assay [6], in assay [14] and in assay [15] was “inactive” throughout. The activation in assay [7] was 0.5% (inactive). The viability change in [8] is -8.56%.
In the case of `CC1(C)CCC2=C(O1)c1ccccc1C(=O)C2=O`, the call in assay [1], in [2], in [3], in assay [4], in assay [5] and in assay [9] was inactive. Besides, the molecule was classed as inactive in assay [18]. The Potency result in assay [6] and in [17] was “inactive” throughout. Also, in assay [7], the activation is -3.69% (inactive). In addition, the figures for the Potency in assay [14] and in assay [15] were 5.01 µM (active) and 22.4 µM (active), respectively.
With `COc1cccc(-c2cc(=O)c3ccccc3o2)c1N`, the result in assay [1], in assay [2], in assay [3], in assay [4], in assay [5] and in assay [8] was inactive. Besides, the result in assay [9], in assay [10], in [11], in assay [12], in [13] and in [18] was inactive. In assay [16], the molecule was classed as inactive. Also, the Potency entry in [6], in [14] and in assay [15] was “inactive” each time. Further, the Potency in assay [17] was 2.91 µM (active). In assay [7], the activation is -3.44% (inactive). Further, the viability change in [8] is -8.39%.
With `CN(C)CCC(c1ccccc1)c1ccccn1` (configuration not stated), the molecule was classed as inactive in assay [1], in assay [2], in assay [3], in [4], in [5] and in assay [19]. The molecule was called inactive in assay [20], in assay [8], in [9], in assay [10], in assay [11] and in assay [12]. Further, the outcome in assay [13] and in assay [18] was inactive. Further, the Potency entry in [6], in assay [17], in [14] and in assay [15] was “inactive” throughout. Also, the activation in assay [7] is 1.44% (inactive). In addition, the viability change in assay [8] came to 3.7%.
As to `CC(C)NCC(O)COc1cccc2[nH]ccc12` (configuration not stated), the call in assay [1], in assay [2], in [3], in assay [4], in assay [5] and in assay [20] was inactive. Also, the call in assay [8], in assay [9], in assay [10], in assay [11], in [12] and in [13] was inactive. The result in assay [18] was inactive. Also, the Potency result in assay [6], in [17], in assay [14] and in [15] was “inactive” each time. The activation in [7] was -0.25% (inactive). Also, the viability change in [8] was 3.18%.
